# Unmarked numbers belong to inactive results. Entries that show only a call come without a potency. Calls of active or inactive are those of the source. Calls follow the shape of the full dose curve.
# Target: Estrogen receptor (Homo sapiens) (UniProt P03372)
# Test: qHTS assay to identify small molecule agonists of the estrogen receptor alpha (ER-alpha) signaling pathway in the presence of an antagonist (AID 1259383); also: top concentration of the series differs between compounds; nearly all actives have a fitted effect of over 15% in size
# Settings: VM7Luc4E2 cells, ERE-luciferase, +ICI-182,780, 22 h; series mostly up to 92.4 µM
# Excerpt: National Center for Advancing Translational Sciences [NCATS] NIH Chemical Genomics Center [NCGC] U.S. Environmental Protection Agency [EPA] National Institutes of Environmental Health Sciences [NIEHS] National Toxicology Program [NTP] Assay overview: Estrogen receptor (ER), a member of nuclear hormone receptor plays an important role in development, metabolic homeostasis and reproduction. Two subtypes of ER, ER-alpha and ER-beta, have similar expression patterns with some uniqueness in both types. Endocrine disrupting chemicals (EDCs) and their interactions with steroid hormone receptors like ER causes disruption of normal endocrine function. Therefore, it is important to understand the effect of environmental chemicals in ER signaling pathway. For identifying ER agonists, VM7Luc4E2 cell line has been used in the current assay. VM7Luc4E2 cell line (provided by Denison MS, University of California) endogenously expresses full-length ER-alpha and is stably transfected with a plasmid containing four estrogen responsive elements (ERE) upstream of a luciferase reporter gene. This current screening for measuring luciferase reporter gene activity using VM7Luc4E2 cells against Tox21 10K library collection is a confirmation study on agonist mode screening in presence of ER-antagonist (ICI-182,780) at 10.0nM final concentration.
# Assay Protocol Summary: VM7Luc4E2 cells were cultured in phenol red free assay medium containing 10% charcoal stripped FBS for 5 days prior to the assay. The cells were dispensed at 4,000 cells in 4uL of assay medium per well into white wall/solid-bottom 1536-well plates (Corning Life Sciences, Corning, NY) using a Multidrop Combi (Thermo Fisher Scientific Inc., Waltham, MA) dispenser. After the assay plates were incubated at 37C and 5% CO2 for 24hr, 1uL of 10.0nM (final concentration) ICI-182,780 or assay buffer was added using two separate tips of Flying Reagent Dispenser (FRD, Aurora Discovery, San Diego, CA). Then 23nL of compounds dissolved in DMSO at 15 concentrations and positive controls or DMSO only was transferred to the assay plates by a Pintool station (Wako, San Diego, CA). The assay plates were incubated at 37C and 5% CO2 for 22hr. For luciferase read, 4uL/well ONE-Glo reagent (Promega Corporation, Madison, WI) was added to each well using FRD and after 30min incubation at room temperature, luminescence signal was measured on ViewLux plate reader (PerkinElmer, Shelton, CT).
# Chain of Estrogen receptor (Homo sapiens) (P03372 whole entry, looked up): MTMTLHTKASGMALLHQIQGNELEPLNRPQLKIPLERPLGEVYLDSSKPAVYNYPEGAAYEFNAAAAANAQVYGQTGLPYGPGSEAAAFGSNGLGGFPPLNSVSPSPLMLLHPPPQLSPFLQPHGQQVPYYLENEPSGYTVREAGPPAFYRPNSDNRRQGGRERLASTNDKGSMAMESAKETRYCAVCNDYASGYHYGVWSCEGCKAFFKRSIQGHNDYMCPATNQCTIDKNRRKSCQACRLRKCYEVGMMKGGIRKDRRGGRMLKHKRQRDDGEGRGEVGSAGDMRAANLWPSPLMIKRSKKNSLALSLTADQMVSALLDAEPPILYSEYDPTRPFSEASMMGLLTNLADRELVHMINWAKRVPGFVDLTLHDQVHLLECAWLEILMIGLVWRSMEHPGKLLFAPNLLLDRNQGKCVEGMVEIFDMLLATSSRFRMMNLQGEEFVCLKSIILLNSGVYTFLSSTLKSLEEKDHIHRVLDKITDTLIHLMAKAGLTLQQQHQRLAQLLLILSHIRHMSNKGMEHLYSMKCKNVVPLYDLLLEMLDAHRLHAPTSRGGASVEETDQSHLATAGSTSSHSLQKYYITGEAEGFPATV
SMILES,Potency,activation
CC(C)CCOCCC(C)C,inactive,
CCCCCCCC/C=C\CCCCCCCC(=O)N(C)CC(=O)O,inactive,
CC(=O)C=O,inactive,
CCN(CC)CCOc1ccc(C(O)(Cc2ccc(Cl)cc2)c2ccc(C)cc2)cc1 (stereo not given),inactive,
CCC(=O)OCCc1ccccc1,inactive,
Oc1cc2ccccc2cc1O,inactive,
CSc1ccc2c(c1)N(CCC1CCCCN1C)c1ccccc1S2 (stereo not given),inactive,
COc1cc(C=C2CCC/C(=C\c3ccc(O)c(OC)c3)C2=O)ccc1O,inactive,
CCN(CC)CCNc1ccc(CO)c2sc3ccccc3c(=O)c12,inactive,
CCOCN(C(=O)CS(=O)(=O)O)c1c(C)cccc1CC,inactive,
Cc1cccc(N(C)C)c1,inactive,
CC(C)N=C(N)/N=C(\N)Nc1ccc(Cl)cc1,inactive,
c1ccc(Nc2cccc3ccccc23)cc1,inactive,
O=S(O)O,,-0.842% [at 19 µM]
CCCCCCCC(C)=O,inactive,
CCCCCCCCCCCCCc1ccccc1,inactive,
C=CC(C)(CCC=C(C)C)OC(=O)/C=C/c1ccccc1 (stereo not given),inactive,
CN(C)CCCN1c2ccccc2Sc2ccc(C(F)(F)F)cc21,inactive,
CCCCCCCCCCCCOC(=O)c1cc(O)c(O)c(O)c1,inactive,
Cc1cc(=O)[nH]c(=O)[nH]1,inactive,

SMILES,Potency,activation
Cc1cc2c(C(C)C)c(O)c(O)c(C=O)c2c(O)c1-c1c(C)cc2c(C(C)C)c(O)c(O)c(C=O)c2c1O,inactive,
CCCCOC(=O)C(C)CC (stereo not given),inactive,
Cc1ccc(N)cc1O,inactive,
CN(Cc1cc(Br)cc(Br)c1N)C1CCCCC1,inactive,
CO[C@H]1C=CO[C@@]2(C)Oc3c(C)c(O)c4c(O)c(cc(O)c4c3C2=O)NC(=O)/C(C)=C\C=C/[C@H](C)[C@H](O)[C@@H](C)[C@@H](O)[C@@H](C)[C@H](OC(C)=O)[C@@H]1C,inactive,
CCCC(=O)OCC(COC(=O)CCC)OC(=O)CCC,inactive,
c1ccc(Sc2ccccc2)cc1,inactive,
NC(=O)c1ccccc1N,inactive,
CO[Si](CCCNCCNCCN)(OC)OC,inactive,
O=C1NC2CCCCN2C12CCN(CCCN1c3ccccc3CCc3ccc(Cl)cc31)CC2 (stereo not given),inactive,
COc1cccc(O)c1,inactive,
CCOC(=O)C1=C(C)NC(C)=C(C(=O)OCC)C1c1ccccc1/C=C/C(=O)OC(C)(C)C,inactive,
CNC(=O)c1cc(Oc2ccc(NC(=O)Nc3ccc(Cl)c(C(F)(F)F)c3)cc2)ccn1,inactive,
S=P(N1CC1)(N1CC1)N1CC1,inactive,
CCCCCCOc1cc(C)c(O)c(C)c1C,inactive,
CC1CCCNC1 (stereo not given),inactive,
O=Nc1ccc(NO)cc1,inactive,
Cn1cnc2ncnc(N)c21,inactive,
CC(C)c1ccccc1N,inactive,
CN1CN(C)CN(C)C1,inactive,
